PubChem BioAssay (Tox21)
Records with an inconclusive call do not appear. Entries that show only a call come without a potency. Unmarked numbers belong to inactive results. The source made the active and inactive calls. Unless noted, calls follow the shape of the dose curve; as a rule, active = well fitted curve in the direction sought with a large enough effect in the repeat runs; inconclusive = weak or mixed curves; inactive = no such curve, though single readings can be large; an effect the other way counts as inactive or inconclusive.

Experiments:
[1] = qHTS assay to identify small molecule agonists of the peroxisome proliferator-activated receptor delta (PPARd) signaling pathway - cell viability counter screen (AID 743211); also: nearly all actives have a fitted effect of over 55% in size; also: potency is read from the fitted curve at half-maximal effect
Outline: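 Viability was measured as CellTiter-Glo luminescence (30 min, room temperature) in the same wells as the beta-lactamase readout. GeneBLAzer PPARd UAS-bla HEK293H cells received compound after 5 h plating and were incubated 17 h at 37 C.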

[2] = molecular target: Peroxisome proliferator-activated receptor delta (Homo sapiens) (UniProt Q03181); experiment: qHTS assay to identify small molecule agonists of the peroxisome proliferator-activated receptor delta (PPARd) signaling pathway (AID 743212; calls by dose curve)
Outline: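 Read-out: beta-lactamase FRET fluorescence after 2 h room-temperature incubation with LiveBLAzer B/G substrate. Cells were HEK293H carrying a UAS-bla reporter for PPARd, treated at 37 C with DMSO-dissolved compounds.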

[3] = molecular target: Peroxisome proliferator-activated receptor delta (Homo sapiens) (UniProt Q03181); experiment: qHTS assay to identify small molecule antagonists of the peroxisome proliferator-activated receptor delta (PPARd) signaling pathway (AID 743215; active = well fitted inhibition curve with a large enough effect in the signal ratio in the repeat runs, not every such curve was filed as active; the % refers to the signal ratio;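 also: cells stimulated with agonist L165041 at 300 nM final during compound exposure; series mostly up to about 62 µM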)
Outline: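 Agonist L165041 (300 nM final) added with compound to PPARd-bla HEK293H UAS-bla reporter cells; 17 h incubation at 37 C. Read-out: LiveBLAzer FRET substrate, 2 h at room temperature, fluorescence intensity.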

[4] = qHTS assay to identify small molecule agonists of the farnesoid-X-receptor (FXR) signaling pathway - cell viability counter screen (AID 743218); also: nearly all actives have a fitted effect of over 45% in size
Outline: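 Viability counter screen in the same wells: CellTiter-Glo luminescence, 30 min room-temperature incubation, measured after the beta-lactamase read. Cells were GeneBLAzer FXR-UAS-bla HEK 293T, compound-treated 16 h at 37C.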

[5] = qHTS assay to identify small molecule antagonists of the farnesoid-X-receptor (FXR) signaling pathway - cell viability counter screen (AID 743221; active = well fitted cell-killing curve with a large enough effect in the repeat runs, not every such curve was filed as active; also: nearly all actives have a fitted effect of over 50% in size; also: potency is read from the fitted curve at half-maximal effect)
Outline: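 Cytotoxicity counter screen run in the FXR-bla reporter wells: HEK 293T cells exposed to compound with 50 uM (final) chenodeoxycholic acid for 16 h, 37 C, then viability measured by CellTiter-Glo luminescence after 30 min, room temperature.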

[6] = molecular target: Vitamin D3 receptor (Homo sapiens) (UniProt P11473); experiment: qHTS assay to identify small molecule agonists of the vitamin D receptor (VDR) signaling pathway (AID 743222; calls by dose curve)
Outline: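 Agonist mode, beta-lactamase reporter: fluorescence from LiveBLAzer B/G FRET substrate (2 h, room temperature) read after 16 h compound treatment at 37 C of VDR-bla cells, which were pre-incubated 4 h after seeding.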

[7] = molecular target: Bile acid receptor (Homo sapiens) (UniProt Q96RI1); experiment: qHTS assay to identify small molecule agonists of the farnesoid-X-receptor (FXR) signaling pathway (AID 743220; active = well fitted activation curve with a large enough effect in the signal ratio in the repeat runs, not every such curve was filed as active; the % refers to the signal ratio)
Outline: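 FXR-UAS-bla HEK 293T cells carrying a UAS-driven beta-lactamase reporter were plated for 5 h at 37C/5% CO2, then exposed to DMSO-dissolved Tox21 10K compounds for 16 h at 37C. A LiveBLAzer B/G FRET substrate was loaded for 2 h at room temperature before fluorescence reading.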

[8] = molecular target: Vitamin D3 receptor (Homo sapiens) (UniProt P11473); experiment: qHTS assay to identify small molecule antagonists of the vitamin D receptor (VDR) signaling pathway (AID 743223; active = well fitted inhibition curve with a large enough effect in the signal ratio in the repeat runs, not every such curve was filed as active; the % refers to the signal ratio)
Outline: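 Antagonist mode: compound added to VDR-bla cells alongside agonist 1alpha,25-dihydroxyvitamin D3 (3 nM final), incubation 16 h at 37C. Read-out is LiveBLAzer FRET fluorescence, 2 h at room temperature.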

[9] = qHTS assay to identify small molecule antagonists of the peroxisome proliferator-activated receptor delta (PPARd) signaling pathway - cell viability counter screen (AID 743213); also: nearly all actives have a fitted effect of over 50% in size; also: potency is read from the fitted curve at half-maximal effect
Outline: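 Cytotoxicity counter screen: CellTiter-Glo luminescence read 30 min after addition, in the same wells as the reporter assay. There, PPARd UAS-bla HEK293H cells (3000/well) were treated 17 h at 37 C with compound and 300 nM L165041.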

[10] = molecular target: Bile acid receptor (Homo sapiens) (UniProt Q96RI1); experiment: qHTS assay to identify small molecule antagonists of the farnesoid-X-receptor (FXR) signaling pathway (AID 743217; active = well fitted inhibition curve with a large enough effect in the signal ratio in the repeat runs, not every such curve was filed as active; the % refers to the signal ratio)
Outline: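 Antagonist mode: chenodeoxycholic acid at 50 uM final stimulates a UAS-driven beta-lactamase reporter in HEK 293T FXR-bla cells during 16 h, 37C compound exposure. Read-out is FRET substrate fluorescence after 2 h at room temperature.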

Chain of Vitamin D3 receptor (Homo sapiens) (P11473 whole entry, looked up): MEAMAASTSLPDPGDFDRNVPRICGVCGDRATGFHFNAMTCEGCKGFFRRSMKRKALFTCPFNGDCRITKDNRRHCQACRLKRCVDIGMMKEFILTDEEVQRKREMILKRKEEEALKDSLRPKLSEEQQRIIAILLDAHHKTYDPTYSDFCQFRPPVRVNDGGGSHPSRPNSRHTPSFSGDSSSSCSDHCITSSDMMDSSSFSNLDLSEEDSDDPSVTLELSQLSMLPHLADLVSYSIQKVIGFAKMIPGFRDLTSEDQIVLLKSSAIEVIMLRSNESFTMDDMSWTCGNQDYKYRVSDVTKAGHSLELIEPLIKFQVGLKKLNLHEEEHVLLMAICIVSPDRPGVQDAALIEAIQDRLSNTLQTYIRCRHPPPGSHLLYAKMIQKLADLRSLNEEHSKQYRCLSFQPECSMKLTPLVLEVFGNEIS
Chain of Peroxisome proliferator-activated receptor delta (Homo sapiens) (Q03181 whole entry, looked up): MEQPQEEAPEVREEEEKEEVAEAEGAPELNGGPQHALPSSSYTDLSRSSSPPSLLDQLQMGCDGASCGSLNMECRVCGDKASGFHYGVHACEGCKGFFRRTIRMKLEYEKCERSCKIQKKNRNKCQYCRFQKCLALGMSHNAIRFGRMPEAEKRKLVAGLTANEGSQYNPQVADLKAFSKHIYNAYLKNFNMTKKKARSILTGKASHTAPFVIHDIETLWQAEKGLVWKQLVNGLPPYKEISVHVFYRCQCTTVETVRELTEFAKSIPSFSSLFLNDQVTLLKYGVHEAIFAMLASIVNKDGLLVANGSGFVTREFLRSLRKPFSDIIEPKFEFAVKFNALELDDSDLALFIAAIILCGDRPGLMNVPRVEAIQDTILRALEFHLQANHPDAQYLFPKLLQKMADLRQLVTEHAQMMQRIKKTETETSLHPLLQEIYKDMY
Chain of Bile acid receptor (Homo sapiens) (Q96RI1 whole entry, looked up): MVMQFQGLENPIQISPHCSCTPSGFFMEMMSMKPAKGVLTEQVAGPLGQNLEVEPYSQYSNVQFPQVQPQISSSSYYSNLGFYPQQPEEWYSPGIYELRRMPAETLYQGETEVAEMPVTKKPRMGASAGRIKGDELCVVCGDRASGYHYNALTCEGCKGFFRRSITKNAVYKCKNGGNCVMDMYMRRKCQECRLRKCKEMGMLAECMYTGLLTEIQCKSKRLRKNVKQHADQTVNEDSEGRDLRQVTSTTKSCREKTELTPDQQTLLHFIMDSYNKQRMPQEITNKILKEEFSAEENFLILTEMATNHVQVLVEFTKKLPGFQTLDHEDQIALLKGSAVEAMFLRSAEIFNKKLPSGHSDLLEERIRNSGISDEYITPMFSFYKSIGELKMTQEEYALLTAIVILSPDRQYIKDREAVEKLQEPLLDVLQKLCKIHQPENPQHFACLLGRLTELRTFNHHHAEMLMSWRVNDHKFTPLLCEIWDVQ

Compound	Potency [1]	outcome [2]	outcome [3]	outcome [4]	Potency [5]	outcome [6]	outcome [7]	outcome [8]	Potency [9]	outcome [10]
CCCC=O	inactive	inactive	inactive	inactive	inactive	inactive	–	–	–	–
O=C(O)/C=C/c1ccc(Cn2ccnc2)cc1	inactive	inactive	inactive	inactive	inactive	inactive	inactive	inactive	–	–
Cc1c(C)n(CCN(C)C)c2ccc(C(=O)OCCN(C)C)cc12	inactive	inactive	inactive	inactive	inactive	inactive	–	inactive	–	–
NS(=O)(=O)c1cc2c(cc1C(F)(F)F)NC(Cc1ccccc1)NS2(=O)=O (stereo unspecified)	inactive	inactive	–	–	inactive	inactive	–	inactive	inactive	–
CC1CCN(CCCC(=O)c2ccc(F)cc2)CC1	inactive	–	–	inactive	inactive	–	inactive	–	inactive	–
CCO[Si](C)(OCC)OCC	inactive	inactive	inactive	–	inactive	inactive	–	inactive	–	–
O=S(=O)(O)c1ccccc1O	inactive	–	inactive	inactive	inactive	–	–	–	inactive	–
CC(CCO)CCCC(C)(C)O (stereo unspecified)	inactive	–	–	inactive	inactive	inactive	inactive	inactive	inactive	–
CCCCCCC(CCCCCCCCCCC(=O)OCC(COC(C)=O)OC(C)=O)OC(C)=O (stereo unspecified)	inactive	–	inactive	–	inactive	inactive	inactive	inactive	inactive	–
CCCCOCC(C)OCC(C)O (stereo unspecified)	inactive	inactive	inactive	inactive	inactive	inactive	inactive	inactive	–	–
CCCOCC(C)OCC(C)O (stereo unspecified)	inactive	–	–	inactive	inactive	inactive	inactive	inactive	inactive	–
c1ccc(CCCc2ccccn2)cc1	inactive	–	–	inactive	inactive	inactive	inactive	–	inactive	inactive
C#CC(O)C(CC)CCCC (stereo unspecified)	inactive	–	–	inactive	inactive	–	–	–	inactive	–
CCCCC=O	inactive	–	–	inactive	inactive	inactive	inactive	inactive	inactive	–
CO[Si](CCCNCCC[Si](OC)(OC)OC)(OC)OC	inactive	–	–	inactive	inactive	inactive	inactive	inactive	inactive	–
CCCCC1CCCCC(=O)O1 (stereo unspecified)	inactive	–	inactive	inactive	inactive	inactive	–	inactive	inactive	–

Compound	Potency [1]	outcome [2]	outcome [3]	outcome [4]	Potency [5]	outcome [6]	outcome [7]	outcome [8]	Potency [9]	outcome [10]
CCCCCN(CCCCC)C(=O)C(CCC(=O)O)NC(=O)c1ccc(Cl)c(Cl)c1 (stereo unspecified)	inactive	–	inactive	inactive	inactive	–	–	–	inactive	–
OCC(CO)(CO)COCC(CO)(CO)CO	inactive	–	–	inactive	inactive	inactive	inactive	inactive	inactive	inactive
CC1=CC(C)C(C=O)C(C)C1 (stereo unspecified)	inactive	–	–	inactive	–	inactive	inactive	inactive	inactive	–
CCCC(C)C(=O)O (stereo unspecified)	inactive	inactive	–	inactive	inactive	inactive	inactive	inactive	–	–
Oc1ccc2c(c1)OC[C@@H](N1CCC(O)(c3ccc(F)cc3)CC1)[C@H]2O	inactive	inactive	inactive	inactive	inactive	inactive	–	–	–	–
CCCCCCCCCCCCI	inactive	–	–	inactive	inactive	inactive	inactive	inactive	inactive	–
C[C@H]1O[C@@H](n2cc(F)c(=O)[nH]c2=O)[C@H](O)[C@@H]1O	inactive	–	–	inactive	inactive	–	–	–	inactive	–
COCc1ccc(COC)cc1	inactive	–	inactive	inactive	inactive	–	inactive	inactive	inactive	inactive
COc1ccc(N=[N+]([O-])c2ccc(OC)cc2)cc1	inactive	inactive	–	–	inactive	inactive	–	inactive	inactive	–
C=CCOc1nc(OCC=C)nc(OCC=C)n1	inactive	inactive	inactive	inactive	inactive	inactive	–	–	–	–
NCCN1CCNC1=O	inactive	inactive	inactive	inactive	inactive	inactive	–	inactive	–	–
CNc1ncnc2nc[nH]c12	inactive	inactive	inactive	inactive	–	inactive	–	–	–	–
Nc1ncnc2c1ncn2Cc1c(F)cccc1Cl	inactive	inactive	–	inactive	inactive	–	–	inactive	–	–
C=CCSCC1Nc2cc(Cl)c(S(N)(=O)=O)cc2S(=O)(=O)N1 (stereo unspecified)	inactive	inactive	inactive	inactive	inactive	inactive	inactive	inactive	–	–
Cc1nc(-c2ccc(OCC(C)C)c(C#N)c2)sc1C(=O)O	inactive	–	–	inactive	inactive	–	–	–	inactive	–
CN(C)C(=O)C(CCN1CCC(O)(c2ccc(Cl)cc2)CC1)(c1ccccc1)c1ccccc1	23.7 µM (active)	–	–	–	29.8 µM (active)	–	inactive	inactive	11.9 µM (active)	–
